The source of these data is PubChem BioAssay (NCATS).

Records with an inconclusive call do not appear. Activity calls are given as the source filed them. Calls come from the whole dose curve; as a rule, active = well fitted curve in the direction sought with a large enough effect; inconclusive = small, poorly fitted or top-dose-only effect, or another doubt; inactive = no such curve, though single readings can be large; an effect the other way counts as inactive or inconclusive.

The subject of test [1] is NIH3T3. The experiment in a line: qHTS assay to identify novel small-molecules to repurpose for Merkel cell carcinoma treatment (AID 1296009). Note: nearly all actives have a fitted effect of over 60% in size. As to conditions: MCC and control cell lines, CellTiter-Glo viability, 72 h; series mostly up to 44.8 µM. The gist of the method: (§1)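 qHTS format: cells treated with library compounds in DMSO across 8 (NPC) or 11 (MIPE) concentrations. Readout after 72 hr at 37 degree celsius was CellTiter-Glo luminescence.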
For orientation: In qHTS, concentration-response curves come from the screen itself.

Test [2] concerns C33A. Kind of test: Primary qHTS to identify gynecologic anti-cancer compounds using libraries of approved drugs and bioactive compounds (AID 1345084). Note: nearly all actives have a fitted effect of over 55% in size. As to conditions: Gynecologic cancer cell panel viability, ATPlite luminescence, 48 h; series mostly up to 57.5 µM. In a few lines:
(§2)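 Cell viability after 48 h drug treatment, ATPlite luminescence readout; five doses.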

For test [3], the system named is CAOV3. Described as above. To be noted: Gynecologic cancer cell panel viability, ATPlite luminescence, 48 h; series mostly up to 57.5 µM. The gist of the method:
as §2
In general terms: Cellular ATP, detected with luciferase, serves as a proxy for viable cell number.

The subject of test [4] is CASKI. Described as above. To be noted: Gynecologic cancer cell panel viability, ATPlite luminescence, 48 h; series mostly up to 57.5 µM. In a few lines: as §2
Test [5] concerns Es-2. The description is as above. As to conditions: Gynecologic cancer cell panel viability, ATPlite luminescence, 48 h; series mostly up to 57.5 µM. The gist of the method: as §2
Test [6] has as its system HeLa. The description is as above. As to conditions: Gynecologic cancer cell panel viability, ATPlite luminescence, 48 h; series mostly up to 57.5 µM. The gist of the method:
as §2

Test [7] deals with Hek293T. The description is as above. To be noted: Gynecologic cancer cell panel viability, ATPlite luminescence, 48 h, control line for the selectivity index; series mostly up to 57.5 µM. The gist of the method: as §2
Test [8] has as its system JEG-3. The description is as above. To be noted: Gynecologic cancer cell panel viability, ATPlite luminescence, 48 h; series mostly up to 57.5 µM. The gist of the method: as §2
The test system of test [9] is MCC-26. Kind of test: qHTS assay to identify novel small-molecules to repurpose for Merkel cell carcinoma treatment (AID 1296009). Note: nearly all actives have a fitted effect of over 60% in size. As to conditions: MCC and control cell lines, CellTiter-Glo viability, 72 h. In a few lines: as §1
Test [10] relates to MKL-2. The description is as above. As to conditions: MCC and control cell lines, CellTiter-Glo viability, 72 h. The gist of the method: as §1
Potency is the fitted concentration of half-maximal effect.

For `CCCCOC(=O)NS(=O)(=O)c1sc(CC(C)C)cc1-c1ccc(Cn2ccnc2)cc1`, the Potency entry in [1], in [2], in test [3], in test [4], in test [5] and in test [6] was “inactive” each time. In addition, the Potency entry in test [7] and in test [8] was “inactive” each time.
On to `CN1CCc2cc3c(cc2C(=O)Cc2cc4c(cc2C1)OCO4)OCO3`, for which the Potency result in test [1], in test [2], in test [3], in test [4], in test [5] and in [6] was “inactive” throughout. Also, the Potency result in test [7] and in test [8] was “inactive” throughout.
Consider `CCOC(=O)N1CCC(N2CCC[C@@H](NC(=O)c3ccccc3C)C2)CC1`, for which the Potency entry in [1], in test [2], in test [3], in test [4], in [5] and in test [6] was “inactive” each time. The Potency entry in [7] and in test [8] was “inactive” each time.
As to `CN[C@H]1CC[C@@H](c2ccc(Cl)c(Cl)c2)c2ccccc21`, the values for the Potency in test [9], in test [10] and in test [4] were 26.6 µM (active), 8.41 µM (active) and 28.2 µM (active), respectively.
Consider `CC1=C2C[C@@]3(C)C(CCC[C@@H]3C)C(O)C2OC1=O` (some centres undefined), for which the Potency entry in test [1], in test [2], in [3], in test [4], in test [5] and in test [6] was “inactive” each time. For the same compound, the Potency entry in [7] and in [8] was “inactive” throughout.
Consider `N#Cc1cc(C2=Nc3ccc(Br)cc3NC(=O)C2)ccn1`, for which the Potency entry in [1], in [2], in test [3], in test [4], in test [5] and in test [6] was “inactive” throughout. In addition, the Potency result in test [7] and in test [8] was “inactive” each time.
Regarding `CC(C)(O)C1CC(=O)C2(C)C(CCC3(C)C(c4ccoc4)OC(=O)C4OC432)C12CCC(=O)OC2` (centres undefined), the Potency entry in test [1], in [2], in test [3], in test [4], in [5] and in test [6] was “inactive” each time. In test [7], the Potency entry was “inactive”.
With `Oc1cccc(-c2c3nc(c(-c4cccc(O)c4)c4ccc([nH]4)c(-c4cccc(O)c4)c4nc(c(-c5cccc(O)c5)c5ccc2[nH]5)CC4)C=C3)c1`, the Potency in [10] is 13.3 µM (active). The Potency result in [3], in test [4] and in [8] was “inactive” throughout.
`CNC(C)C(=O)NC(C(=O)N1CCCC1C(=O)Nc1snnc1-c1ccccc1)C1CCCCC1` (centres undefined): the Potency entry in [1], in [2], in test [3], in [4], in test [5] and in test [6] was “inactive” in each case. Moreover, the Potency entry in [7] and in test [8] was “inactive” throughout.
As to `O=C(NCC1(N2CCN(c3ccccc3)CC2)CCOCC1)c1cccnc1Sc1ccccc1`, the Potency entry in test [1], in test [2], in [3], in [4], in test [5] and in test [6] was “inactive” each time. Further, the Potency entry in test [7] and in test [8] was “inactive” throughout.
Turning to `C=CC(=O)N1CC(N2CCN(C(=O)CNc3cc(C4CC4)c(Cl)cc3O)CC2)C1`, the Potency result in test [1], in test [2], in test [3], in [4], in [5] and in test [6] was “inactive” throughout. Also, the Potency result in [7] and in [8] was “inactive” throughout.
In the case of `CCCn1cc2c(nc(NC(=O)Nc3ccc(OC)cc3)n3nc(-c4ccco4)nc23)n1`, the Potency result in [1], in test [2], in test [3], in test [4], in [5] and in test [6] was “inactive” throughout. Besides, the Potency result in [7] and in [8] was “inactive” in each case.
As for `CCC(C)C(=O)O[C@H]1[C@@H](OC(=O)c2ccoc2)C[C@](C)(O)[C@]23OC(C)(C)[C@H](C[C@H](OC(=O)c4ccoc4)[C@]12COC(C)=O)[C@H]3OC(C)=O` (some centres undefined), the Potency entry in test [1], in [2], in [3], in test [4], in test [5] and in test [6] was “inactive” throughout. Moreover, the Potency entry in test [7] and in test [8] was “inactive” throughout.
Take `CC(C)(O)c1ccc2c(c1)ncn2-c1cccc(-c2ccccc2C#N)c1`: the Potency entry in [1], in test [2], in test [3], in [4], in test [5] and in [6] was “inactive” throughout. Moreover, the Potency entry in test [7] and in [8] was “inactive” each time.
Regarding `C[C@@H]1CN(CC(=O)N2CC(C)(C)c3ncc(Cc4ccc(F)cc4)cc32)[C@@H](CN2CCOC[C@H]2C)CN1`, in test [1], the Potency entry is “inactive”.
For the compound `CCC(CC)C(=O)OC12C(OC(=O)C(C)C)C(C)C3(O)C(C=C(CO)CC4(O)C(=O)C(C)=CC43)C1C2(C)C` (centres undefined), the Potency result in test [1], in [2], in test [3], in test [4], in test [6] and in test [7] was “inactive” each time. For the same compound, the Potency result in test [8] was “inactive”. The Potency in test [5] is 0.0708 µM (active).
`CNCCCC1(c2ccccc2)OC(C)(C)c2ccccc21` (centres undefined): the Potency result in test [1], in test [2], in test [3], in test [4], in test [5] and in test [6] was “inactive” each time. Further, the Potency result in test [7] and in test [8] was “inactive” each time.
`COc1cc(O)cc(OC2OC(CO)C(O)C(O)C2O)c1` (centres undefined): the Potency result in test [1], in test [2], in [3], in test [4], in [5] and in test [6] was “inactive” each time. Moreover, the Potency result in test [7] and in test [8] was “inactive” throughout.
On to `CCN1CCC[C@@H]1CNC(=O)c1ccc2c(c1)NC(=O)c1cccc(C)c1S2`, for which the Potency entry in [1], in test [2], in [3], in test [4], in test [5] and in [6] was “inactive” throughout. For the same compound, the Potency entry in test [7] and in [8] was “inactive” in each case.
`C=C1CCCC2(C)CCC(C(C)(C)OC3OC(C)C(O)C(O)C3OC(=O)/C(C)=C\C)CC12` (centres undefined): the Potency entry in test [1], in test [2], in [3], in test [4], in test [5] and in test [6] was “inactive” throughout. The Potency entry in test [7] and in [8] was “inactive” in each case.
Regarding `O=C(/C=C/c1ccccc1O)O[C@@H]1O[C@H](CO)[C@@H](O)[C@H](O)[C@H]1O`, the Potency entry in [1], in test [2], in test [3], in test [4], in test [5] and in test [6] was “inactive” throughout. Besides, the Potency entry in [7] and in test [8] was “inactive” each time.
For the compound `CC(C)(F)CC(NC(c1ccc(-c2ccc(S(C)(=O)=O)cc2)cc1)C(F)(F)F)C(=O)NC1(C#N)CC1` (centres undefined), the Potency result in test [1], in [2], in test [3], in test [4], in [5] and in test [6] was “inactive” throughout. Moreover, the Potency result in test [7] and in [8] was “inactive” each time.
